# From PubChem BioAssay (NCATS)
# Results filed as inconclusive are left out. Active and inactive are the calls of the source. Calls follow the shape of the dose curve; as a rule, active = well fitted cell-killing curve with a large enough effect; inconclusive = small, poorly fitted or top-dose-only effect; inactive = flat fitted curve, though single readings scatter.
# Test: qHTS of pediatric cancer cell lines to identify multiple opportunities for drug repurposing: Primary screen for TC32 cells (AID 1347089); also: nearly all actives have a fitted effect of over 60% in size
# Settings: TC32 Ewing sarcoma viability, CellTiter-Glo luminescence, 48 h; series mostly up to 45.8 µM; activity change, negative = cytotoxic: at the top concentration
# Excerpt: Drug repurposing or repositioning has been offered as a strategy for drug development in oncology programs. This approach has special potential for childhood cancers and other rare or orphan diseases, where the expected return on new drug development has been a disincentive to pharmaceuticals.
# In this project we exploit the poly-pharmacology of drugs to discover new indications via phenotypic screening of a panel of 19 well-characterized cell lines derived from solid tumors seen in children and adolescents. The goal is to identify approved drugs with previously unrecognized anticancer properties that has the potential to reveal new mechanisms and biological processes involved in carcinogenesis or drug resistance. We employed a titration-based paradigm (quantitative high-throughput screening or qHTS), where all compounds were tested at multiple concentrations for their effect on cell viability. Concentration-response curves (CRCs) were derived directly from the primary screen, and both potency and efficacy values were used to identify compounds with robust bioactivity profiles. We screened the NIH Chemical Genomics Center (NCGC) Pharmaceutical Collection (NPC) and Mechanism Interrogation Plate (MIPE) small molecule collections of approved and investigational compounds against these cell lines; and measured metabolically active cells after 48 hours of compound treatment as a proxy for cell viability.
# Assay Submitter: Nathalia J. Martinez, National Center for Advancing Translational Sciences, National Institutes of Health, Rockville, MD, USA; email: natalia.martinez@nih.gov
# [1] Shen, M et al. Quantitative high-throughput phenotypic screening of pediatric cancer cell lines identifies multiple opportunities for drug repurposing. Oncotarget 2017 Dec 19;9(4):4758-4772. PMID 29435139.
# The cells were obtained from University of North Carolina (UNC), Pediatric Preclinical Testing Program (PPT), and Coriell Institute (CI).
# qHTS cell viability assay:
# Cells were assayed in growth media at a density of 500-1,000 cells/well. Five microliters of cells were dispensed into 1,536-well, white, solid-bottom, TC-treated plates (Greiner Bio One) using a multidrop dispenser and incubated at 37 degrees C, 5% CO2, under a humidified atmosphere for 5 hours. Twenty-three nanoliters of compounds and controls (neutral control DMSO or positive control bortezomib at final concentration of 2.3 uM) were subsequently transferred by Kalypsys pintool. For primary screens, the MIPE collection was tested at 11-point dilutions (final concentrations range from 0.78 nM to 46 µM) and the NPC collection at 8-point dilutions (final concentrations range from 0.59 nM to 46 µM). Compounds tested in follow-up screens were assayed at 11-point dilutions. Cells were incubated for 48 hours, followed by addition of 3 uL of CellTiter-Glo (Promega). After a 15min incubation at room temperature, samples were analyzed for luminescence intensity using a ViewLux High-throughput CCD imager equipped with clear filters.
# % is scaled to controls: 0 for no effect and ±100 for the full control effect; potency is read from the fitted curve at half-maximal effect.
Compound,"activity change, negative = cytotoxic",Potency
O=c1[nH]c(=O)n([C@H]2C[C@@H](O)[C@@H](CO)O2)cc1C=CBr,4.41% (inactive),
C=C1C(=O)O[C@H]2[C@@H]1CCC(C)=CCC[C@@]1(C)O[C@@H]21,,23.4 µM (active)
Cc1cnc(Nc2ccc(CN3CCOCC3)cc2)nc1Nc1cccc(S(=O)(=O)NC(C)(C)C)c1,,9.3 µM (active)
C=Cc1c(C)c2cc3nc(cc4[nH]c(cc5nc(cc1[nH]2)C(C)=C5CCC(=O)O)c(CCC(=O)OC)c4C)[C@@]1(C)C3=CC=C(C(=O)OC)[C@H]1C(=O)OC,,5.87 µM (active)
CCCCCCCCCCCCCCCC(=O)OC[C@@H](NC(=O)C(Cl)Cl)[C@H](O)c1ccc([N+](=O)[O-])cc1,13.6% (inactive),
Cc1cc(Nc2ncc3c(n2)N(C)C(=O)N(c2cc(NC(=O)c4cccc(C(F)(F)F)c4)ccc2C)C3)n(C)n1,,1.47 µM (active)
COc1cc([C@@H]2c3cc4c(cc3[C@@H](O[C@@H]3O[C@@H]5CO[C@@H](c6cccs6)O[C@@H]5[C@H](O)[C@@H]3O)[C@H]3COC(=O)[C@H]23)OCO4)cc(OC)c1O,,0.208 µM (active)
CC(C(C)N1CC(=O)NC(=O)C1)N1CC(=O)NC(=O)C1 (stereo not given),4.59% (inactive),
NC(=O)Nc1sc(-c2ccc(F)cc2)cc1C(N)=O,,3.7 µM (active)
O=C(O)CCCCCC(=O)NN=C1CCCC1,5.17% (inactive),
C[N+]1(C)[C@@H]2C[C@@H](OC(=O)C(O)(c3cccs3)c3cccs3)C[C@H]1[C@@H]1O[C@@H]12,11.2% (inactive),
CC(=O)OCC(=O)[C@@]1(O)CC[C@H]2[C@@H]3CCC4=CC(=O)CC[C@]4(C)[C@@H]3C(=O)C[C@@]21C,14.4% (inactive),
CC[C@]12C=CCN3CC[C@@]4(c5cc([C@@]6(C(=O)OC)C[C@H]7C[C@@H](C(C)(F)F)CN(Cc8c6[nH]c6ccccc86)C7)c(OC)cc5N(C)[C@H]4[C@@](O)(C(=O)OC)[C@H]1OC(C)=O)[C@@H]32,,0.0587 µM (active)
NC1=N[C@H]2[C@H](CS[C@H]2CCCCC(=O)O)N1,14.8% [at 16 µM] (inactive),
C=C(C)[C@@H]1CC[C@]2(C)CC[C@]3(C)[C@H](CC[C@@H]4[C@@]5(C)CC[C@H](O)C(C)(C)[C@H]5CC[C@]43C)[C@@H]12,0% (inactive),
N[C@H]1CN(c2c(F)cc3c(=O)c(C(=O)O)cn(C4C[C@@H]4F)c3c2Cl)CC12CC2 (stereo not given in full),3.78% (inactive),
N#Cc1c(NC(=O)c2cccc3ccccc23)sc2c1CCCC2,,1.04 µM (active)
COc1cccc2c1C(=O)c1c(O)c3c(c(O)c1C2=O)C[C@@](O)(C(=O)CO)C[C@@H]3O[C@H]1C[C@H](N)[C@H](OC2CCCCO2)[C@H](C)O1 (stereo not given in full),,3.7 µM (active)
c1ccc2c(Oc3nc(Nc4ccc(N5CCOCC5)cc4)c4ncn(C5CCCCC5)c4n3)cccc2c1,9.11% (inactive),
O=c1ccn([C@@H]2O[C@H](CO)[C@H](O)[C@@H]2F)c(=O)[nH]1,5.2% (inactive),

Compound,"activity change, negative = cytotoxic",Potency
CC(C)(N)c1ccc(-c2nc3ccccc3nc2-c2ccccc2)cc1,2.03% (inactive),
Cc1coc2c1C(=O)C(=O)c1c-2ccc2c(C)cccc12,3.68% (inactive),
Nc1nc(=O)n([C@H]2CSC(CO)O2)cc1F (stereo not given in full),13.5% (inactive),
C[C@H]1C[C@H]2[C@@H]3CCC4=CC(=O)C=C[C@]4(C)[C@@H]3C(=O)C[C@]2(C)[C@@]1(O)C(=O)CO,6.42% (inactive),
C[C@H]1COc2c(N3CCN(C)CC3)c(F)cc3c(=O)c(C(=O)O)cn1c23,4.15% (inactive),
CCC[C@H]1C[C@H](C(=O)N[C@@H]([C@@H]2O[C@@H](SC)[C@@H](O)[C@@H](O)[C@@H]2O)[C@H](C)Cl)N(C)C1,-1.63% (inactive),
CCCCOc1ccc(C(=O)Nc2ccc(F)cc2F)cc1,11.7% (inactive),
C#C[C@]1(O)CC[C@@H]2[C@@H]3CCC4=CC(=O)CC[C@@H]4[C@H]3CC[C@@]21CC,-13.6% (inactive),
COc1cccc2c1C(=O)c1c(O)c3c(c(O)c1C2=O)C[C@@](O)(C(=O)CO)C[C@@H]3O[C@H]1C[C@H](N)[C@@H](O)[C@H](C)O1,,0.658 µM (active)
OCc1ccccc1O[C@@H]1O[C@H](CO)[C@H](O)[C@H](O)[C@H]1O,4.14% (inactive),
O=C1NC(=O)C(=Cc2ccc3nccc(-c4ccncc4)c3c2)S1,,0.523 µM (active)
CC(N[C@H]1CCCC[C@H]1NC(=O)c1ccc(Cl)cc1)c1cccc2ccccc12 (stereo not given in full),10.2% (inactive),
CCN(C(=O)c1c(O)c2c(Cl)cccc2n(C)c1=O)c1ccccc1,14.7% (inactive),
CCn1c(=O)c2c(nc(C=Cc3ccc(OC)c(OC)c3)n2C)n(CC)c1=O,7.79% (inactive),
NC(=NCCCCCCN=C(N)N=C(N)Nc1ccc(Cl)cc1)N=C(N)Nc1ccc(Cl)cc1,4.54% (inactive),
Cc1cc(O)c2c(c1)C(=O)c1cccc(O)c1C2=O,13.9% (inactive),
c1cc(CN2CCCNCCNCCCNCC2)ccc1CN1CCCNCCNCCCNCC1,17.9% (inactive),
O=C1NCCc2[nH]c(-c3ccncc3)cc21,,11.7 µM (active)
COc1cc(C)c(Sc2cnc(NC(=O)c3ccc(CNC(C)C(C)(C)C)cc3)s2)cc1C(=O)N1CCN(C(C)=O)CC1 (stereo not given),,20.8 µM (active)
O=C(C=CC#Cc1cccc(NS(=O)(=O)c2ccccc2)c1)NO,,7.39 µM (active)
